PubChem BioAssay AID1117319 (Southern Research Institute, 2015)
Values joined by “and” are separate entries in the source; they are usually repeats but may differ in a detail not shown here. Equal values may be shown once. The campaign covered roughly 260,000 compounds. About 1,500 (0.58%) were called active. Inconclusive results (about 5%) are left out.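 Rule for the calls: active = inhibition above a set limit at one or more doses, reproduced on every date tested; inconclusive = results disagree between test dates, or hit never tested in dose response; inactive = the rest.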 These entries were drawn from the full list. Measured potencies and affinities stand elsewhere.

target: Virion infectivity factor (Human immunodeficiency virus type 1 group M subtype B (isolate BH10)) + Virion infectivity factor (Human immunodeficiency virus type 1 group M subtype B (isolate BRU/LAI)) + Virion infectivity factor (Human immunodeficiency virus type 1 group M subtype B (isolate PCV12)) + Virion infectivity factor (Human immunodeficiency virus type 1 group M subtype B (isolate HXB2)) + DNA dC->dU-editing enzyme APOBEC-3G (Homo sapiens) (UniProt P69720+P69721+P69722+P69723+Q9HC16); assay: inhibitors of Vif binding to APOBEC3G peptide, primary screen, biochemical, TR-FRET, GST-Vif 1-94, biotin-A3G peptide, dose response retest (AID 1117319); conditions: active compounds read high;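 note: Vif residues 1-94 fused to GST binding biotinylated APOBEC3G peptide 110-148; 0% = full assay without inhibitor and 100% = GST in place of GST-Vif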

inhibition, inactive:
CCOC(=O)c1csc(NC(=O)CN2CCOCC2)n1 -8.71%
Cc1cccc(N2CCN(Cc3nc(-c4cccc(Oc5ccccc5)c4)oc3C)CC2)n1 3.4%
CCN(CC)S(=O)(=O)c1cccc(NC(=O)C2SC(=Nc3ccc(C)cc3C)C(C(=O)NCC3CCCO3)=C2N)c1 (centres undefined) 2.72%
Cc1cc2cc(C(=O)N3CCc4c([nH]c5ccccc45)C3c3ccccn3)ccc2o1 (centres undefined) 10.8%
O=C(c1ccccc1O)N1CCOCC1 -1.64%
CC(=O)N1c2ccc(Cl)cc2C2C=CCC2C1c1cccc2ccccc12 (centres undefined) 19.4%
O=C(O)C1C=CC(C(=O)O)c2ccccc21 (centres undefined) -4.89%
Cc1ccc(C)c(NC(=O)C2CC=CCC2C(=O)O)c1 (centres undefined) -2.09%
COc1ccccc1C1CCN(C(=O)c2ccccc2)CC1 6.08%
COc1cccc(C2Nc3c(F)cc(Br)cc3C3C=CCC32)c1OC (centres undefined) 5.44%
O=C(c1ccccc1)c1ccccc1C(=O)N1CCOCC1 5.31%
CCC(C)[C@H](NC(=O)C1CCN(C(=O)[C@H](Cc2ccccc2)NC(=O)OC(C)(C)C)CC1)C(=O)O (some centres undefined) 7.73%
Cc1ccc(C(=O)NNC(=O)c2ccc3ccccc3c2)cc1 1.23%
O=C(c1ccc(S(=O)(=O)N2CCCCCC2)cc1)N1CCN(c2ccccn2)CC1 -5.37%
Cc1cc(C(=O)N2CCc3c([nH]c4ccccc34)C2c2c(F)cccc2Cl)no1 (centres undefined) -4.57%
O=C(Nc1ccc(S(=O)(=O)N2CCOCC2)cc1)c1cc(-c2ccccc2O)n[nH]1 -5.69%
CSCCC(NS(=O)(=O)c1ccc(C)cc1)C(=O)NCC(C)(C)N1CCOCC1 (centres undefined) 26.5%
CCOc1cc(C(=O)Oc2cc(C)[nH]c(=O)c2[N+](=O)[O-])cc(OCC)c1OCC -2.15%
CC(C)C(=O)Nc1nnc(-c2ccco2)s1 -4.43%
CCCC(=O)Nc1nnc(-c2ccco2)s1 5.96%
O=C(COC(=O)Cn1cnc2ccccc2c1=O)NCc1ccccc1 -5.43%
COCCn1c(C)cc(C(=O)COC(=O)c2c(C)nn(Cc3ccccc3)c2C)c1C 15.2%
Cc1nn(Cc2ccccc2)c(C)c1C(=O)OCC(=O)c1cc(C)n(CC(F)(F)F)c1C 13.3%
C=CCOc1ccc(CNc2nccs2)cc1OC -2.98%
Cn1nnnc1SCc1cc(=O)n2ccsc2n1 8.97%
COc1ccc(OCCNC(=S)Nc2cccc3ccccc23)cc1 2.41%
O=C(NC(NC(=S)Nc1cccc(C(=O)O)c1)C(Cl)(Cl)Cl)OCc1ccccc1 (centres undefined) 16%
CCCCOC(=O)c1cc(C)nc2ccc(Br)cc12 10.8%
CC1=C(C(=O)Nc2ccccc2)C(c2ccco2)NC(=O)N1 (centres undefined) -0.31%
CC1=C(C(=O)Nc2ccccc2)C(c2ccco2)NC(=S)N1 (centres undefined) -0.58%
N#C/C(=C\c1cccs1)C(=O)N1CCOCC1 4.24%
CCOc1ccc(-n2cc(C(=O)NCCOC)c3cc(OC)c(OC)cc3c2=O)cc1 -0.11%
CC1=CCC2C(=O)N(c3ccc4ccccc4n3)C(=O)C2C1 (centres undefined) 3.04%
O=C(COC(=O)c1n[nH]c(=O)c2ccccc12)c1ccc(Cl)cc1 -6%
COc1cc(C2CC(=O)c3c(O)cc(O)cc3O2)ccc1O (centres undefined) 9.19%
COc1ccc([C@H]2CC(=O)c3c(O)cc(O)cc3O2)cc1O 9.99%
Cc1nnc(SCc2cc([N+](=O)[O-])cc3c2OCOC3)n(N)c1=O 20.5%
O=[N+]([O-])c1cc2c(c(CSc3ncccn3)c1)OCOC2 1.34%
COc1ccc(CCNC(=O)COc2coc(CN3c4ccccc4CC3C)cc2=O)cc1OC (centres undefined) 3.96%
CCOC(=O)c1oc2ccc(/C=N/O)c(Cl)c2c1C -0.46%
CC1CN(C(=O)COC(=O)c2cnc(Cl)c(Cl)c2)CC(C)O1 (centres undefined) -12.2%
Nc1ncnc2c1ncn2[C@@H]1O[C@H](CNC(=O)[C@@H]2C[C@H](F)CN2)[C@@H](O)[C@H]1O -0.68%
COc1cccc(CNc2ccc(F)c([N+](=O)[O-])c2)c1O -12%
COCCCn1c(=NC(=O)c2ccncc2)c(C#N)cc2c(=O)n3cccc(C)c3nc21 3.9% and 7.65%
CCCCn1c(=NC(=O)c2ccc3c(c2)OCO3)c(C#N)cc2c(=O)n3cccc(C)c3nc21 6.53%
O=C(c1cccc(S(=O)(=O)N2CCc3ccccc32)c1)N1CCN(c2ccccn2)CC1 -7.91%
Cc1cnc(C(=O)OCC(=O)Nc2cc(-c3cc(C)c(C)cc3C)nn2-c2ccccc2)cn1 3.14%
S=c1[nH]nc(-c2cc(-c3ccco3)[nH]n2)n1-c1cccc2ccccc12 16.8%
S=c1[nH]nc(-c2cc(-c3ccco3)[nH]n2)n1-c1ccccc1 4.55%
COc1ccccc1-n1c(-c2ccco2)n[nH]c1=S -2.63%
COc1ccccc1-n1c(-c2cc(-c3ccc(F)cc3)n[nH]2)n[nH]c1=S 0.73%
Cc1cc2c(cc1C)NC1=C(N2)OC(c2cccc(O)c2)C1=O (centres undefined) 5.24%
NS(=O)(=O)c1ccc(CCNC(=O)CSc2ccsc2[N+](=O)[O-])cc1 4.39%
CC(=O)N1CCN(C(=O)CCNC(=O)c2ccc(Br)cc2)CC1 0.92%
CCN1CCN(c2nc3ccccn3c(=O)c2/C=C(\C#N)S(=O)(=O)c2ccccc2)CC1 -0.55%
COC(=O)c1ccc(C(=O)NN)cc1 -8.26%
Cc1cccc(NC(=O)Cc2ccc(F)cc2)c1 -2.86%
Cc1ccc(NC(=O)CCc2nc(-c3cccs3)no2)c(Br)c1 0.83%
C(=C\c1ccc2ccccc2n1)/c1ccccc1 10.9%
Fc1ccccc1/C=C/c1ccc2ccccc2n1 1.57%
CN(C)c1c2ccccc2nc2c(F)c(F)c(F)c(F)c12 -2.85%
Cc1c(N(C)C)nc2ccccc2c1N -3.71%
CNC(=O)COc1coc(CN2CCN(c3cccc(Cl)c3)CC2)cc1=O 6.04%
CCOc1ccccc1OCC(=O)NC1CCCCC1 -0.58%
CCOC(=O)N/N=C(/c1ccccc1)C1CCCCC1 -4.75%
CCN(C(=O)COC(=O)/C=C/c1cnc2ccccc2n1)c1ccccc1 -2.53%
CCOCC(=O)OCC(=O)Nc1cc(OC)c([N+](=O)[O-])cc1C 7.7%
COc1cccc(-c2nnc(SCC(=O)Nc3cc(C)ccc3OC)n2N)c1 3.89%
CCn1cc[n+](C)c1P(c1ccccc1)c1ccccc1 3.82%
COCCCn1c(=O)c2sccc2n2c(CCCC(=O)NCc3ccccc3OC)nnc12 -3.09%
O=[N+]([O-])c1ccc(Cl)c(S(=O)(=O)NC2=NCCC2)c1 -7.04%
Cc1ccc([N+](=O)[O-])cc1S(=O)(=O)Nc1cccc(S(=O)(=O)NC2=NCCC2)c1 3.32%
CC1(C)CC(=O)C=C(c2n[nH]nc2-c2ccc(F)c(F)c2)C1 -13.9%
CCOC(=O)c1cc(-c2ccc(OC)cc2OC)nn1-c1ccc(C(=O)O)cc1 4.72%
CN1CCc2c(sc(NC(=O)c3ccc(S(=O)(=O)N4CCOCC4)cc3)c2C(N)=O)C1 18.7%
CC(C)N1CCc2c(sc(NC(=O)c3ccc(S(=O)(=O)N4CCOCC4)cc3)c2C(N)=O)C1 -2.18%
Cc1c(C(=O)N(C)Cc2nc3ccccc3c(=O)[nH]2)oc2ccccc12 -2.36%
Cc1ccc(C2CC(=O)C=C(NCC(C)C)C2)cc1 (centres undefined) 3.68%
O=C1C=C(Nc2ccc(Cl)cc2Cl)CC(c2ccco2)C1 (centres undefined) 2.86%
O=C1C=C(NCc2ccc(Cl)cc2)CC(c2ccco2)C1 (centres undefined) 32.3%
Cc1ccc(NC2=CC(=O)CC(c3ccco3)C2)c(N)c1 (centres undefined) 23.3%
Cc1ccnc(NC(=O)c2ccc3c(c2)OCO3)c1 4.65%
Cc1cc(C)c2c(c1)/C(=N\N=c1\sc3ccccc3n1C)C(=O)N2 0.52%
Cc1cccc2c1NC(=O)C2=O 32.4%
COc1ccc(OC)c(NC(=O)CCN2CCN(C)CC2)c1 2.28%
COc1ccc(OC)c(NC(=O)CCN2CCCCC2)c1 -3.02%
N#Cc1cccc(NC(=O)CSc2nnc(-c3n[nH]c4ccccc34)o2)c1 -4.45%
Cc1cc(C(=O)COC(=O)c2ccccc2Br)c(C)n1CC1CCCO1 (centres undefined) 30.3%
Cc1cc(C(=O)COC(=O)c2ccccc2O)c(C)n1CC1CCCO1 (centres undefined) -14.1%
CCn1c(C)cc(C(=O)CN2C(=O)c3ccccc3S2(=O)=O)c1C 6.44%
Cc1cccc(-n2nnnc2SCC(=O)c2cc(C)n(CC3CCCO3)c2C)c1 (centres undefined) 22.8%
Cc1ccc(-n2nnnc2SCC(=O)c2cc(C)n(CC3CCCO3)c2C)cc1 (centres undefined) -3.58%
CCCn1c(C)cc(C(=O)CN2C(=O)c3ccccc3S2(=O)=O)c1C 0.72%
COc1ccc(OCC(=O)Nc2ccc(OC)c(S(=O)(=O)N3CCCCC3)c2)cc1 -0.4%
